# Measured values published in ChEMBL document CHEMBL3988442, “University of Dundee, Small-Polar-MMV Screening Library” (2021).
# For some of these results: Potency and affinity values are given separately.
# Legend:
# Parameters in all cases: scale not given: direction of the effect not stated beside the values
# [1] = molecular target: Protein translocase subunit SecA (Escherichia coli (strain K12)) (UniProt P10408); test: Assay to Identify E. coli SecA ATPase Inhibitors; type: functional; conditions: 30 µM
# [2] = molecular target: T1, Ubiquitin-activating enzyme e1, putative (Leishmania donovani (strain BPK282A1)) (UniProt E9BSI1); test: Leishmania donovani Ubiquitin Activating Enzyme (LdE1); type: functional; conditions: 30 µM
# T1 sequence (whole entry): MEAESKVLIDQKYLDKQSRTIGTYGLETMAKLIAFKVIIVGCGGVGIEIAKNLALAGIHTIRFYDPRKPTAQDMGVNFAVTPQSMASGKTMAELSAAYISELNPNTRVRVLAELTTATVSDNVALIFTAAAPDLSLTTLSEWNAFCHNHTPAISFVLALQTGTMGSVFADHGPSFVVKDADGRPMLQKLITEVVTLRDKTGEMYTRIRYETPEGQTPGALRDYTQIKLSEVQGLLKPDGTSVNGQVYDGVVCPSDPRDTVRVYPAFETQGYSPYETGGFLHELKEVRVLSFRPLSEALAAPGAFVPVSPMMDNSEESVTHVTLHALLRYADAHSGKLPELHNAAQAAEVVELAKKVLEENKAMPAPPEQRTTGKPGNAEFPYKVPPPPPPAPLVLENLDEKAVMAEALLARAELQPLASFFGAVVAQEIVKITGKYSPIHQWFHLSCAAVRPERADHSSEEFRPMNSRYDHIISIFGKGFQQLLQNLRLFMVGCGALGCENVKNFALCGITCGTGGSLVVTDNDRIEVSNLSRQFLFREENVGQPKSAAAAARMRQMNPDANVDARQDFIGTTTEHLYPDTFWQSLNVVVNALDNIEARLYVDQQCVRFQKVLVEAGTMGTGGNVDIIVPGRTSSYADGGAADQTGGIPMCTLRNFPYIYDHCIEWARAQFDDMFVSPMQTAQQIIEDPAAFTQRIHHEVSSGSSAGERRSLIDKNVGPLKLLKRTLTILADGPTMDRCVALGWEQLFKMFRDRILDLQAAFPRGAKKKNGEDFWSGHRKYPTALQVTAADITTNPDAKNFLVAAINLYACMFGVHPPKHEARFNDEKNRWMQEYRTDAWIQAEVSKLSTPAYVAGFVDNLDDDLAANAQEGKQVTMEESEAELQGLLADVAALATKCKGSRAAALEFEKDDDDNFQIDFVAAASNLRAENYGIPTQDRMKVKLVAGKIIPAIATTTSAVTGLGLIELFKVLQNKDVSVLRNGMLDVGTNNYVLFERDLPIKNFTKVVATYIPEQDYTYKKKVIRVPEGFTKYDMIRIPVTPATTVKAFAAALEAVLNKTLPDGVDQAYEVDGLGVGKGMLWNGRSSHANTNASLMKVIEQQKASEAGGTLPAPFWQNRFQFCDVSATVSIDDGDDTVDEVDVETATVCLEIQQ
# [3] = molecular target: AMP-activated protein kinase, AMPK (Homo sapiens) (UniProt P54646+O43741+P54619+Q9UGJ0+Q9Y478+Q13131+Q9UGI9); test: AMP-dependent Kinase enzyme assay. An in vitro enzyme assay that detects ADP turnover that is directly proportional to AMPK activity. This uses naive AMPK that is activated during the assay with MK-8722; type: functional; conditions: 30 µM
# [4] = molecular target: Sialic acid-binding Ig-like lectin 9 (Homo sapiens) (UniProt Q9Y336); test: Hs-Siglec9 ALPHAscreen SOP 20170721; conditions: 10 µM
# [5] = tested on: Trypanosoma cruzi; test: Trypanosoma cruzi phosphomannomutase and mannose-1-phosphate guanylyltransferase assay; type: functional; conditions: 10 µM
# [6] = molecular target: T2, Arginase-2, mitochondrial (Homo sapiens) (UniProt P78540); test: in vitro enzyme assay to detect the production of urea directly proportional to the activity of Arginase II; type: functional; conditions: 33.3 µM; further: in the data most compounds retested in dose-response had high values
# T2 sequence (whole entry): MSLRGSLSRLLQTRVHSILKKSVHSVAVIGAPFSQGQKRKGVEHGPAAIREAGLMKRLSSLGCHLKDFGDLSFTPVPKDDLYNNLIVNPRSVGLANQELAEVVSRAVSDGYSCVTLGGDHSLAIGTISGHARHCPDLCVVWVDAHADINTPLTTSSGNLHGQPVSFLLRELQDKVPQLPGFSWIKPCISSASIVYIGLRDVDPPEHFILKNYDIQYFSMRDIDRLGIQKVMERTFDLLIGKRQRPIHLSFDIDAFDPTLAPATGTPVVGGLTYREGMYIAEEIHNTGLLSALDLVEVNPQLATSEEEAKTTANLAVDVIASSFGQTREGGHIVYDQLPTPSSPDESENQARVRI
# [7] = molecular target: T3, Proteasome subunit beta (Trypanosoma cruzi) (UniProt O96673); test: Trypanosoma cruzi proteasome chymotrypsin-like activity (TcProtChymo) assay.; further: in the data most compounds retested in dose-response had high values; type: functional; conditions: 9.37 µM
# T3 sequence (whole entry): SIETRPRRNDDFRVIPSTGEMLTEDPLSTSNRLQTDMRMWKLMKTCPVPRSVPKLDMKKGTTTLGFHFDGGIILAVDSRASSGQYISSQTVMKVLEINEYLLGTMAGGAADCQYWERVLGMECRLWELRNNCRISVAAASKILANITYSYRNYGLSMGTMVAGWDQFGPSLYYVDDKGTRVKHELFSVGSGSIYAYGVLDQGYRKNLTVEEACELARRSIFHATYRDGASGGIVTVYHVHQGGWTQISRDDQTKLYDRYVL
# [8] = organism: Homo sapiens; test: To identify inhibition of the IFN signalling (Jak-Stat) pathway via expression of an eGFP reporter gene under the control of an IFN-stimulated response element (ISRE) containing MxA promoter.; type: functional; conditions: 30 µM
# [9] = molecular target: T4, Tyrosyl-tRNA synthetase, putative (Trypanosoma cruzi (strain CL Brener)) (UniProt Q4DSP6); test: Trypanosoma cruzi tyrosyl tRNA synthetase (TcYRS) _High Tyrosine SOP; type: functional; conditions: 30 µM; further: in the data most compounds retested in dose-response had high values
# T4 sequence (whole entry): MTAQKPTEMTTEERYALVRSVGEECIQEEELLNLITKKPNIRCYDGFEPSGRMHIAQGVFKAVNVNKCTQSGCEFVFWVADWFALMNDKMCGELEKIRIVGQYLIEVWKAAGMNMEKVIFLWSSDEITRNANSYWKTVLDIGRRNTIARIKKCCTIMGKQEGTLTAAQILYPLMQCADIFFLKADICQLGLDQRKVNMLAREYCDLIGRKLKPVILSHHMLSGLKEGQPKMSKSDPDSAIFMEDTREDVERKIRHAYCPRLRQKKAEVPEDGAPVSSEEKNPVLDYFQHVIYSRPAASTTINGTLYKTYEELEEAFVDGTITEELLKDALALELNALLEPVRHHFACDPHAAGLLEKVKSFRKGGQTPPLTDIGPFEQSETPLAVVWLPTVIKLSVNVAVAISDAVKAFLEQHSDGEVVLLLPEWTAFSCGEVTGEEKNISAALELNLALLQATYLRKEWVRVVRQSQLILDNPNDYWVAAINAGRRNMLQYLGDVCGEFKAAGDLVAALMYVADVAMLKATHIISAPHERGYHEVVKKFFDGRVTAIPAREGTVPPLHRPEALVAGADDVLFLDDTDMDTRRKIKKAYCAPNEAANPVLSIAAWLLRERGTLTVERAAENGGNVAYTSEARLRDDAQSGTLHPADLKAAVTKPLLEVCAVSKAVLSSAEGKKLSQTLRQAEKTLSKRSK
# [10] = molecular target: T4, Tyrosyl-tRNA synthetase, putative (Trypanosoma cruzi (strain CL Brener)); test: Trypanosoma cruzi tyrosyl tRNA synthetase (TcYRS) SOP; type: functional; conditions: 30 µM
# [11] = molecular target: Chromo domain-containing protein 1 (Saccharomyces cerevisiae (strain ATCC 204508 / S288c) (Baker's yeast)) (UniProt P32657); test: ScCHD-1 Enzyme Inhibition Assay; type: functional; conditions: 30 µM; further: in the data most compounds retested in dose-response had high values
# Chromo domain-containing protein 1 (Saccharomyces cerevisiae (strain ATCC 204508 / S288c) (Baker's yeast)), sequence (P32657 whole entry, the tested form may be a part): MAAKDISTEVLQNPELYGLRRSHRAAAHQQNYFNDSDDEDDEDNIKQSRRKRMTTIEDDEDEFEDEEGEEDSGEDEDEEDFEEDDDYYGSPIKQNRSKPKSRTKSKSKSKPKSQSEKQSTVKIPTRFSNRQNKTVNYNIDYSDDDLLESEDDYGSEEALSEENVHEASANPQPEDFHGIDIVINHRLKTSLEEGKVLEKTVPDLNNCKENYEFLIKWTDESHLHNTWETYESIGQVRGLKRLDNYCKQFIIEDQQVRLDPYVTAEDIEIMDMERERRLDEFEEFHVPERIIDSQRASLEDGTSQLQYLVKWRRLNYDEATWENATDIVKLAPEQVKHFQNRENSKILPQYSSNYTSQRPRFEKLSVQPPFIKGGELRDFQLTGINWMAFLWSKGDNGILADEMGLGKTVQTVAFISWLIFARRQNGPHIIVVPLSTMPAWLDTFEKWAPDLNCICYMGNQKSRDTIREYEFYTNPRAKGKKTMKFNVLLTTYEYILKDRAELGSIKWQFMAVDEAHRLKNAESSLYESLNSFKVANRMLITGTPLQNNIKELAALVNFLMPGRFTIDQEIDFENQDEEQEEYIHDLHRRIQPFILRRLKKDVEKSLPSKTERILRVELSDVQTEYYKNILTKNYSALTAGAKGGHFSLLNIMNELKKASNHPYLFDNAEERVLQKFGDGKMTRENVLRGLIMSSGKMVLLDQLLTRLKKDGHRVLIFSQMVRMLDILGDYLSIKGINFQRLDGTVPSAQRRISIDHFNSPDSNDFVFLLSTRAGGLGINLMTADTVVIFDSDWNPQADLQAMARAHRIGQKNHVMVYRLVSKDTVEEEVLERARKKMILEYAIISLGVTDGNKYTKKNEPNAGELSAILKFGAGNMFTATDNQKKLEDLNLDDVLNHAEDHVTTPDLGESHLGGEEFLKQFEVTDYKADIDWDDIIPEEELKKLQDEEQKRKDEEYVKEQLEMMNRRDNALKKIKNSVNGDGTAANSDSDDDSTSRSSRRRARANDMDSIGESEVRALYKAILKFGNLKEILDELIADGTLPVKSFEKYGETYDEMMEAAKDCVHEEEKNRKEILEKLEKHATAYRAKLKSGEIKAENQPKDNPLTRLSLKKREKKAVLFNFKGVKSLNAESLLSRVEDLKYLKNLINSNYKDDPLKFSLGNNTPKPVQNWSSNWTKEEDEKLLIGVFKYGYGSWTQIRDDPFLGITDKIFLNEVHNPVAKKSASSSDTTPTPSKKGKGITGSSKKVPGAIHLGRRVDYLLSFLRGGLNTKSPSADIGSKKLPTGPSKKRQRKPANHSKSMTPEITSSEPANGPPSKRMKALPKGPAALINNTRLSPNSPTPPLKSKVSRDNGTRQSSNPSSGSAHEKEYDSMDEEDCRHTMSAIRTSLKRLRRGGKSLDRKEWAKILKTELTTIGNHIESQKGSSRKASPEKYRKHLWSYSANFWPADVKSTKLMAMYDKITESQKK
# Sialic acid-binding Ig-like lectin 9 (Homo sapiens), sequence (Q9Y336 whole entry): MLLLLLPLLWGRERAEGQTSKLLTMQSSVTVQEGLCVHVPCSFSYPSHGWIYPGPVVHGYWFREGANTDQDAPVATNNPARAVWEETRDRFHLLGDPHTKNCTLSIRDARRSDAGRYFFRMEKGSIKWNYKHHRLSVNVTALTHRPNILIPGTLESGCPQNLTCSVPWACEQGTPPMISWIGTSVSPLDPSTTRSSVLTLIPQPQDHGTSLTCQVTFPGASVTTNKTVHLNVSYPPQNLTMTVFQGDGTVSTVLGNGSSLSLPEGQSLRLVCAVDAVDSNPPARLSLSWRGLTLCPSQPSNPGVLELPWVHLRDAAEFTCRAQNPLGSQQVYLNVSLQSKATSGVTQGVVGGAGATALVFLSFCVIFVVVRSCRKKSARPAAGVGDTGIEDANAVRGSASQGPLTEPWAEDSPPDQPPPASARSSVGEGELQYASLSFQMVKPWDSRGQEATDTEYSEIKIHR
# Protein translocase subunit SecA (Escherichia coli (strain K12)), sequence (P10408 whole entry): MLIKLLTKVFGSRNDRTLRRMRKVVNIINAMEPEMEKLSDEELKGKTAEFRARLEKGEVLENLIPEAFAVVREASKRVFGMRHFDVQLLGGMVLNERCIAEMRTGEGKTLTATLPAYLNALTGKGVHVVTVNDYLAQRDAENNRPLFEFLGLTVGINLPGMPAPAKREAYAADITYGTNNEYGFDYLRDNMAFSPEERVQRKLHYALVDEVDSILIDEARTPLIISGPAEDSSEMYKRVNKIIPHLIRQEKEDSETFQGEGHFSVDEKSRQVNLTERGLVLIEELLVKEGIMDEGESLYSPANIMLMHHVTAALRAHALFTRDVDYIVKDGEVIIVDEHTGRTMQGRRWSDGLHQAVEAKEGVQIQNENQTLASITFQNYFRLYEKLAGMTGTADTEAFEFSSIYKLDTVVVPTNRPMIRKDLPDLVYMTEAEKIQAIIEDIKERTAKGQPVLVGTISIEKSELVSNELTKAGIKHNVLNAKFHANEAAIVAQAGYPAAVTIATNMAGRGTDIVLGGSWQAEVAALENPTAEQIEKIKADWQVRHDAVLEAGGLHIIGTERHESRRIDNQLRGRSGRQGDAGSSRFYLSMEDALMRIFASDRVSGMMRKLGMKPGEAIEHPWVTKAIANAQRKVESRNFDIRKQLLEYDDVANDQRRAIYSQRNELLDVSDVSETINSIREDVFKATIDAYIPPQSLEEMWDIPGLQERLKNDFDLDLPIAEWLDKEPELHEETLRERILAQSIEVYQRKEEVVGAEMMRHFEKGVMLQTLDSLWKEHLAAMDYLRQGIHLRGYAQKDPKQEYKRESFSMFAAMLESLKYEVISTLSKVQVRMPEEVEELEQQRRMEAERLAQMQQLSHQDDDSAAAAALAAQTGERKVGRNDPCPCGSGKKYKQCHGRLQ
SMILES,Percent Effect [1] [%],Percent Effect [2] [%],Percent Effect [3] [%],Percent Effect [4] [%],Percent Effect [5] [%],Percent Effect [6] [%],Percent Effect [7] [%],Percent Effect [8] [%],Percent Effect [9] [%],Percent Effect [10] [%],Percent Effect [11] [%]
CCN(c1ccc(C(=O)NCCCN2CCCC2)cc1)S(=O)(=O)CC,-0.13,5.26,-1.17,-1.94,-9.83,-7.1,14.1,-5.53,4.25,7.79,-3.78
O=C(c1n[nH]c(=O)c2ccccc12)N1CCCCC1c1ccn[nH]1 (stereo unspecified),-1.96,1.35,14.9,-7.74,-5.53,-8.12,1.72,0.863,4.3,6.49,-5.69
COc1ccccc1N1CCC(CNCc2cccc(O)c2)C1 (stereo unspecified),-2.9,-5.41,15.1,11,1.6,-4.81,4.14,20.2,0.493,6.17,-6.34
COC(=O)c1ccc(N2CCN(C(=O)c3cc(C)on3)C(C)C2)cc1 (stereo unspecified),-1.64,12.7,13.9,10.2,-3.87,0.76,9.42,7.47,-2.46,3.8,-6.13
CS(=O)(=O)NC[C@@H]1OC[C@H]2CN(C(=O)c3ccc[nH]3)CC[C@H]21,-1.96,-187,4.44,3.67,-18.5,-44.3,10.6,-0.978,-265,-628,-2.84
CC(C)OCCN1CCC(N2CCN(C)C2=O)CC1,-8.32,10.4,-1.47,4.31,8.24,-6.05,-1.18,6.82,4.85,14.6,-9.74
Cc1ccc(CC2CCCN2CC(=O)NCc2ccccn2)cc1 (stereo unspecified),-7.47,-5.26,-11.2,3.27,-1.66,2.37,8.53,-4.78,7.45,13,-2.14
CC(=O)NCCN1CCC(c2cccs2)CC1,-3.79,5.48,4.81,1.43,6.27,-1.36,17.9,3.79,2.15,10,-6.86
O=C(CN1CCCCC1Cn1cncn1)NCc1ccccn1 (stereo unspecified),-0.608,2.53,-4.5,-1.76,-5,5.32,-6.31,11,4.43,3.8,-4.29
CC(=O)NCC(=O)N1C[C@H](OCc2cccnc2)[C@H]2COC[C@H]21,-4.16,2.7,1.91,2.9,-4.49,2.5,12.3,5.47,4.95,6.1,-2.54
CCNC(=O)c1nnc2ccc(N3CCOCC3)cc2n1,-7.02,-1.33,58.5,3.63,-6.09,-3.7,7.95,19.8,7.41,7.69,-13.2
